Laboratory results from the supplement of paper PMC3334620.
Over roughly 33,000 sequences, “E-score (-0.5 to 0.5)” has its median near -0.013; the highest 2% begin near 0.3. This excerpt belongs to a sample that is enriched for the highest values.

What follows are sequences tested against T1, Msn1 (UniProt P22148) (assay: PBM E-score (8-mer binding enrichment) (E-score (-0.5 to 0.5)); higher = stronger / more preferred TF binding). Conditions: protein concentration: 200 nM; construct: GST-full length.
T1 sequence: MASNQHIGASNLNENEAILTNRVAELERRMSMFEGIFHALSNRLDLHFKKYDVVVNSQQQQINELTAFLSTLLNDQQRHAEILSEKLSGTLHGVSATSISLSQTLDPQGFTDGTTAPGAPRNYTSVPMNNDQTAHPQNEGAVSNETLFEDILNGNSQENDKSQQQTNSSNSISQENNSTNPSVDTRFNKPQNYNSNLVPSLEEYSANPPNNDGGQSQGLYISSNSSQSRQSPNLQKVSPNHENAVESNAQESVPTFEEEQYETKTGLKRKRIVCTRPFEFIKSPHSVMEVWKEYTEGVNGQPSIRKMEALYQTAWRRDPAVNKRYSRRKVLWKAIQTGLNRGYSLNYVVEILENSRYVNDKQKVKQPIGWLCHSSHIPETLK
Protocol: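 Universal 'all 10-mer' protein binding microarrays (Agilent AMADID 015681) probed with GST-tagged S. cerevisiae TFs (full-length or DBD) made by in vitro transcription/translation (PURExpress), about 100-200 nM. Bound TF was detected with fluorescent anti-GST. Each ungapped 8-mer (which stands for itself and its reverse complement) is scored by the PBM enrichment score (E-score), a modified Wilcoxon-Mann-Whitney statistic from -0.5 to +0.5, computed with the Universal PBM Analysis Suite. Scale: above 0.35 generally sequence-specific binding.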

Sequence	PBM E-score
AGCAAAAT	0.174
CAATGCAG	-0.0326
GGTACAAC	0.188
GGTGGATA	0.0155
ATTACTGG	-0.119
ATGTCCGC	0.44
CCGATTGC	0.104
AACAAAGC	-0.00117
CAGGGACG	0.165
GACCCGAC	-0.0784
TAATGAAA	0.226
GACAAACC	0.445
GCCGATTA	-0.0616
ATAGACGA	0.0929
ATCCTACA	-0.189
ACGACCTA	-0.0056
CCGTCCAG	-0.00159
ACTCTCCG	-0.11
ACAATTGC	0.191
ACATTGGC	-0.0178
ATCCGACA	0.128
CCAAAGTA	-0.0844

Sequence	PBM E-score
ATTGTCCG	0.468
ACACAGGT	0.0743
GACATATC	0.451
CCTGTCTC	-0.0622
CGGGGGCA	-0.318
CAAAAGTC	0.282
ACTGTCCG	0.183
TCGTACAA	0.294
CAGTACAA	0.262
CGGGACAG	0.197
CAACAAAC	-0.0143
AAGGTCCG	-0.0417
AAGCGAGC	-0.0286
CCTTTCGC	-0.146
TAGTACAA	0.321
ATGACATA	0.417
ATACAAAA	0.2
CGCATTTA	0.193
AGGTACAG	0.00868
TGACAAAA	0.402
GCCCTGCC	-0.296
ATGGGCAA	0.0683

Sequence	PBM E-score
CCATATCA	0.0259
CAAGACAC	0.183
CTGTGAAA	0.2
AGACAAAA	0.437
CGCTGACA	0.314
GCGTCTAC	-0.0433
CACAGACG	-0.0835
ATCCTTGA	-0.0979
ATGGAAAT	0.0754
CGGGGACA	0.396
CCGACAAG	0.13
GACGGACA	0.386
CGTAGACC	-0.151
CTCTTAGC	-0.0929
CAGCTAGC	-0.19
TAAGGACA	0.481
CTCAGACA	0.317
CGAGCTAA	-0.0305
GTGTCCGA	0.37
CGCCGGCG	0.204
ACATATGA	0.311
AGATTTAT	0.0411

Sequence	PBM E-score
CTATGTTC	0.103
ATTTATAA	0.322
ATGTCCGA	0.475
ATCACTAC	-0.126
CTCATGTC	0.27
AAAGACAT	0.387
CTTATGTC	0.374
CGCTTGTA	0.211
GAATGACA	0.34
GACGCGAA	0.0618
AGATTGCC	-0.0449
GGCTGGAC	-0.135
CTCTGTCA	-0.0435
ACAAGACG	0.0049
TCACCCCA	0.108
CCATATTC	-0.0353
CTTGTACC	0.286
TACAAAAA	0.264
ATGACACG	0.214
ATGACGAA	0.0573
CAGACATA	0.366
ATAGCATG	-0.207
